# Data reported in PMC7862700, “An all-to-all approach to the identification of sequence-specific readers for epigenetic DNA modifications on cytosine”.
# Assays:
# Experiment in all cases: DAPPL (digital affinity profiling via proximity ligation, sequencing); 10 mM Tris-HCl pH 7.5, 50 mM NaCl, 1 mM DTT, 4% glycerol, room temperature, 30 min; GST-TFs on glutathione beads, 16-mer random dsDNA library, 0.1% formaldehyde crosslink after washing; high values mean tight binding
# FLI1 = target: T1, FLI1 (Homo sapiens, UniProt Q01543 1-452); details: protein: recombinant; tags: N-terminal GST; dsDNA, one strand shown
# T1 sequence: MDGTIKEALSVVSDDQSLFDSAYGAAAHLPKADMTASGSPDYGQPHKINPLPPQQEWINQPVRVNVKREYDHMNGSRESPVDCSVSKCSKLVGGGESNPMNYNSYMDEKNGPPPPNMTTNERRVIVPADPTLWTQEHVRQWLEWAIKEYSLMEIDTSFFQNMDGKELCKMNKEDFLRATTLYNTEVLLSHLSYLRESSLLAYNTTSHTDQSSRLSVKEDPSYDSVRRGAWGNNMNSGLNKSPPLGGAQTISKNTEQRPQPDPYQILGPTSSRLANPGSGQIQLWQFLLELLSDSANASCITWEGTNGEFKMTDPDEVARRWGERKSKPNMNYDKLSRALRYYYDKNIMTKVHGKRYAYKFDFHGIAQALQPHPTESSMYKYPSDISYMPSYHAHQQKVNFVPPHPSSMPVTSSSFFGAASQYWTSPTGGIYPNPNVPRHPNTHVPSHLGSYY
# Method in brief: (§1)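 Pools of DNA-barcoded human transcription factors, expressed in yeast as GST fusions on glutathione beads and combined with a tag-only sample, were incubated with 200 nmole of a 16-mer random double-stranded DNA library. Incubation took 30 min at room temperature in Tris/NaCl/DTT/glycerol buffer and was followed by washing, 0.1% formaldehyde crosslinking, proximity ligation (BsaI/T4 ligase, 1 h, 37 °C), PCR amplification and sequencing on an Illumina NextSeq500. Binding signal is the ratio of a hexamer's read frequency for a factor to its frequency for the tag-only sample.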
# ELK1 = target: T2, ELK1 (Homo sapiens, UniProt P19419 1-428); details: protein: recombinant; tags: N-terminal GST; dsDNA, one strand shown
# T2 sequence: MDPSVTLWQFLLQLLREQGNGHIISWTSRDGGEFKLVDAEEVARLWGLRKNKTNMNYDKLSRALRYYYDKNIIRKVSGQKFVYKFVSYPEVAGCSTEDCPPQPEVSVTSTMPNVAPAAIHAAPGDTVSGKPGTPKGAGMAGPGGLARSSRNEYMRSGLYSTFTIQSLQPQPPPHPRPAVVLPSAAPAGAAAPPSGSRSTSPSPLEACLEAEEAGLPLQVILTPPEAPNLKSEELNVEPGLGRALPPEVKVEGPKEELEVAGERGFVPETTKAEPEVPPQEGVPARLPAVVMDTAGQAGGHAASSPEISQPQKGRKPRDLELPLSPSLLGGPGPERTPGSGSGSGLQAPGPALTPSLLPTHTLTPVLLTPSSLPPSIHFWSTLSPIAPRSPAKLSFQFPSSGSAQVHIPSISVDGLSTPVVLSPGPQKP
# Method in brief: as §1
# GABPA = target: T3, GABPA (Homo sapiens, UniProt Q06546 1-454); details: protein: recombinant; tags: N-terminal GST; dsDNA, one strand shown
# T3 sequence: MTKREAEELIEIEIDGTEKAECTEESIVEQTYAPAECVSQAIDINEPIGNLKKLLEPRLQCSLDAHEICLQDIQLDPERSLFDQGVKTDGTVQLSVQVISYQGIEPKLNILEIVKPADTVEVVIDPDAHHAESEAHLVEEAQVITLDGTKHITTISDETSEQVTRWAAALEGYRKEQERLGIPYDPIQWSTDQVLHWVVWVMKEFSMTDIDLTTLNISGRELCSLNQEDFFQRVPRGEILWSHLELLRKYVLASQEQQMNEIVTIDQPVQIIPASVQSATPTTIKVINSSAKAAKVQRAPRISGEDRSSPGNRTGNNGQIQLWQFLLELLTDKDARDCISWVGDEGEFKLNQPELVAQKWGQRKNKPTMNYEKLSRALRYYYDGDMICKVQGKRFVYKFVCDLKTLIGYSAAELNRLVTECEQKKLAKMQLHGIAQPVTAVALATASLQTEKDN
# Method in brief: as §1
# ERG = target: T4, ERG (Homo sapiens, UniProt P11308 1-479); details: protein: recombinant; tags: N-terminal GST; dsDNA, one strand shown
# T4 sequence: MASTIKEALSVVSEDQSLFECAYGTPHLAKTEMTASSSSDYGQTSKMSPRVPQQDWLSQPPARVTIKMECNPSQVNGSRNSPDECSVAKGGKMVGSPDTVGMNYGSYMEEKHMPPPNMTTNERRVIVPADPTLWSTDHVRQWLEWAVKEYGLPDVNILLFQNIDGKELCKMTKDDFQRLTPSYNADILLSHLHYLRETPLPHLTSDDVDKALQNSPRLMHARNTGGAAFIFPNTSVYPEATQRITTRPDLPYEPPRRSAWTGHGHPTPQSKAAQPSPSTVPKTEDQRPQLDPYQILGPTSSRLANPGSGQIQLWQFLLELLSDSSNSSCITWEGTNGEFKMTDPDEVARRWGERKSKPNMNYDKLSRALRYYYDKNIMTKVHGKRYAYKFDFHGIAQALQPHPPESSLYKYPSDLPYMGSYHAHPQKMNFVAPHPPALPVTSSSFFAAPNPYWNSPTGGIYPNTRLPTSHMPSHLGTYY
# Method in brief: as §1
# ELF1 = ELF1 (Homo sapiens, UniProt P32519 1-619); details: protein: recombinant; tags: N-terminal GST; dsDNA, one strand shown
# ELF1, sequence (P32519 whole entry): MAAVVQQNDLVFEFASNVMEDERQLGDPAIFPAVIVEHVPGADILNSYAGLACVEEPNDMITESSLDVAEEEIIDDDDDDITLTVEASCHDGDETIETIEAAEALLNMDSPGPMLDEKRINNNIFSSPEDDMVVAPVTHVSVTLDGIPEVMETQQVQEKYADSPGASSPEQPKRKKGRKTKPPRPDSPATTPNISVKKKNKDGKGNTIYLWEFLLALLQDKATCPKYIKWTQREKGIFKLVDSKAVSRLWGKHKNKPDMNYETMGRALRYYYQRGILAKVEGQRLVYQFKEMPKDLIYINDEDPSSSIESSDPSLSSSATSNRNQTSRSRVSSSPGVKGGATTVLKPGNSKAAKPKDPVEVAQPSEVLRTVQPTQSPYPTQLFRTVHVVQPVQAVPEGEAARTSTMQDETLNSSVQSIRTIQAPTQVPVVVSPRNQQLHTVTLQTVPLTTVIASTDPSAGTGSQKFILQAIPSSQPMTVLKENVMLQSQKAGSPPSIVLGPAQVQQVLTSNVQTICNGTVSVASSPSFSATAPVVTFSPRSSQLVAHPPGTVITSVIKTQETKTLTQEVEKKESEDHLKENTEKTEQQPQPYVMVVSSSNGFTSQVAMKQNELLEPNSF
# Method in brief: as §1
# EHF = target: T5, EHF (Homo sapiens, UniProt Q9NZC4 1-300); details: protein: recombinant; tags: N-terminal GST; dsDNA, one strand shown
# T5 sequence: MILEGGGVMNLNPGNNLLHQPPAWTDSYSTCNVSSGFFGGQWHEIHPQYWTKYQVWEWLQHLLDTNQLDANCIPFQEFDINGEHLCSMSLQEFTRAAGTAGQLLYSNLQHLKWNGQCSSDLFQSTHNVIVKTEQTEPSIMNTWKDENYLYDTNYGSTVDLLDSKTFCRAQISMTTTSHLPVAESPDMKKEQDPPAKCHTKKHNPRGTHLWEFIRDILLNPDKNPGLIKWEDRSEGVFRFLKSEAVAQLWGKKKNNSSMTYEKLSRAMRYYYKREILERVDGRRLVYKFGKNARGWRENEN
# Method in brief: as §1
# SPI1 = SPI1 (Homo sapiens, UniProt P17947 1-270); details: protein: recombinant; tags: N-terminal GST; dsDNA, one strand shown
# Method in brief: as §1
# SPIB = SPIB (Homo sapiens, UniProt Q01892 1-262); details: protein: recombinant; tags: N-terminal GST; dsDNA, one strand shown
# SPIB, sequence (Q01892 whole entry): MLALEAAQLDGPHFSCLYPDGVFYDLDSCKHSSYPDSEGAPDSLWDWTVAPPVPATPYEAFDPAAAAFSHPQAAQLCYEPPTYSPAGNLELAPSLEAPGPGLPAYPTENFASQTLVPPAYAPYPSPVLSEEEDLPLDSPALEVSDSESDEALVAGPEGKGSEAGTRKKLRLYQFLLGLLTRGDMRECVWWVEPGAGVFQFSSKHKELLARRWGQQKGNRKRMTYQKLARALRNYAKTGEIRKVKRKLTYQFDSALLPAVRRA
# Method in brief: as §1
# ELK3 = target: T6, ELK3 (Homo sapiens, UniProt P41970 1-407); details: protein: recombinant; tags: N-terminal GST; dsDNA, one strand shown
# T6 sequence: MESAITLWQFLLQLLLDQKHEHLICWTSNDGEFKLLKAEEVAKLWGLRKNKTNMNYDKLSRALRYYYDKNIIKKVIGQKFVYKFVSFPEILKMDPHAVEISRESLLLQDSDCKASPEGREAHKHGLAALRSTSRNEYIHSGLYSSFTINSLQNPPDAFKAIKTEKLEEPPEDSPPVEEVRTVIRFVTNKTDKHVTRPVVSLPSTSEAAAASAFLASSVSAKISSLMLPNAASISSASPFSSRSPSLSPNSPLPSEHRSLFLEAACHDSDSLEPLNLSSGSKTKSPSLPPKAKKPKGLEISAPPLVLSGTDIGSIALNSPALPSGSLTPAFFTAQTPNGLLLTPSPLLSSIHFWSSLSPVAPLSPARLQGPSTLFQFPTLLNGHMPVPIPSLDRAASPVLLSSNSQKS
# Method in brief: as §1
# FEV = target: T7, FEV (Homo sapiens, UniProt Q99581 1-238); details: protein: recombinant; tags: N-terminal GST; dsDNA, one strand shown
# T7 sequence: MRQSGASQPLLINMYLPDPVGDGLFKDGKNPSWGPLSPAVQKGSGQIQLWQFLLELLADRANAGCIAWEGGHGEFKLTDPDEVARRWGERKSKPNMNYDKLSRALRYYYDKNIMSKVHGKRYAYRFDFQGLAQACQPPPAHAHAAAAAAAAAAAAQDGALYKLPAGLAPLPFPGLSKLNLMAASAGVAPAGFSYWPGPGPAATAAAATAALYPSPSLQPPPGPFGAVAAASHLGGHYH
# Method in brief: as §1
# ETV5 = ETV5 (Homo sapiens, UniProt P41161 1-510); details: protein: recombinant; tags: N-terminal GST; dsDNA, one strand shown
# ETV5, sequence (P41161 whole entry): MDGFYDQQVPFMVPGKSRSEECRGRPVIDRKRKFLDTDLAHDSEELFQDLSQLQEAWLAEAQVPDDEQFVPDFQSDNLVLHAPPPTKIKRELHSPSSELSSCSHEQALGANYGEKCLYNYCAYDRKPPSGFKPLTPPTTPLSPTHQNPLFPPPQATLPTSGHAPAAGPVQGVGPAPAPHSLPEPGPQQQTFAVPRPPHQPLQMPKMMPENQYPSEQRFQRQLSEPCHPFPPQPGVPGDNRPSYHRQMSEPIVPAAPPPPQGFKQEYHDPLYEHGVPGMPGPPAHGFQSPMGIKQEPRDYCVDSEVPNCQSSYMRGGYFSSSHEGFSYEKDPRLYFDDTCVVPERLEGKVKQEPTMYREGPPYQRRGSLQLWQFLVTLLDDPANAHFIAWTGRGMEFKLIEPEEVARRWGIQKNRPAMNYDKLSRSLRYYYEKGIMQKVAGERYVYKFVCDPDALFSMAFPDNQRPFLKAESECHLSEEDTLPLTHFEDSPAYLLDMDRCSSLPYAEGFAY
# Method in brief: as §1
# HSF1 = HSF1 (Homo sapiens, UniProt Q00613 1-529); details: protein: recombinant; tags: N-terminal GST; chain copies: 3; dsDNA, one strand shown
# HSF1, sequence (Q00613 whole entry): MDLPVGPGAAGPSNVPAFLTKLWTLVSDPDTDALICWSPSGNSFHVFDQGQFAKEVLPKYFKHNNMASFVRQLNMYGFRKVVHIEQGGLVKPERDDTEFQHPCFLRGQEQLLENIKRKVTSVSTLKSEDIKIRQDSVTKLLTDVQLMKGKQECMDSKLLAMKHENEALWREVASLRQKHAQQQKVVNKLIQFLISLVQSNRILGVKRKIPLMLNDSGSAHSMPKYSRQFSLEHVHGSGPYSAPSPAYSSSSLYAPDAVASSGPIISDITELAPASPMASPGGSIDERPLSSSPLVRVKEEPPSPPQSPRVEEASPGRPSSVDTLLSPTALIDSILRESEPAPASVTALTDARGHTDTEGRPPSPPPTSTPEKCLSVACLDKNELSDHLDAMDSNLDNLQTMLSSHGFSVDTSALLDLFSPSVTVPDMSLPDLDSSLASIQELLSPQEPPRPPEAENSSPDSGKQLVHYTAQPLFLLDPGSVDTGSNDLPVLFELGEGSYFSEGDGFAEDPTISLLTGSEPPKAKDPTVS
# Method in brief: as §1
# SPIC = target: T8, SPIC (Homo sapiens, UniProt Q8N5J4 1-248); details: protein: recombinant; tags: N-terminal GST; dsDNA, one strand shown
# T8 sequence: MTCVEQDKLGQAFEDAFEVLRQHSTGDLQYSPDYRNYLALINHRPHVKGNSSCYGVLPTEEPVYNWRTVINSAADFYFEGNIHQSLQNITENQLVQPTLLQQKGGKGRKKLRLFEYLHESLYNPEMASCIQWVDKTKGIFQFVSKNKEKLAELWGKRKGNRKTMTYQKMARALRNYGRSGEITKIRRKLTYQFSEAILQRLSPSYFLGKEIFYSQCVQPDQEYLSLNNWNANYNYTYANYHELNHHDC
# Method in brief: as §1
# ELF4 = ELF4 (Homo sapiens, UniProt Q99607 1-663); details: protein: recombinant; tags: N-terminal GST; dsDNA, one strand shown
# ELF4, sequence (Q99607 whole entry): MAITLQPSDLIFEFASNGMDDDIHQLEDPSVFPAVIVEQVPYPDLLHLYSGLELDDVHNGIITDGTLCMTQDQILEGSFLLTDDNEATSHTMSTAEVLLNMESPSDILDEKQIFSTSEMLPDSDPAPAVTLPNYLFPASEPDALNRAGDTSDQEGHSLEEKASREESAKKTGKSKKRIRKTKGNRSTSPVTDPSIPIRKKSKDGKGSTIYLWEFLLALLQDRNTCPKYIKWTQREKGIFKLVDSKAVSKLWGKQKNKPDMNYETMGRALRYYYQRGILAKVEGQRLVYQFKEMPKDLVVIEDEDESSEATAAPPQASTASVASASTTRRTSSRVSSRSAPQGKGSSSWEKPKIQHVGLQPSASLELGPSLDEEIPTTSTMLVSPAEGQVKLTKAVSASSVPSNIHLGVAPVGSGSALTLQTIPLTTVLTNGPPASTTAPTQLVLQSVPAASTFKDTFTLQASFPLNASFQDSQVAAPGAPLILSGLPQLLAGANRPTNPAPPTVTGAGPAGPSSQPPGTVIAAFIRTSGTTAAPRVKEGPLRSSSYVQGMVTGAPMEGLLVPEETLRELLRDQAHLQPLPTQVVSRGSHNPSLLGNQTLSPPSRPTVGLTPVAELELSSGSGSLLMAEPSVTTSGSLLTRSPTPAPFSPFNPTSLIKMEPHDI
# Method in brief: as §1
# ELK4 = target: T9, ELK4 (Homo sapiens, UniProt P28324-2 1-405); details: protein: recombinant; tags: N-terminal GST; dsDNA, one strand shown
# T9 sequence: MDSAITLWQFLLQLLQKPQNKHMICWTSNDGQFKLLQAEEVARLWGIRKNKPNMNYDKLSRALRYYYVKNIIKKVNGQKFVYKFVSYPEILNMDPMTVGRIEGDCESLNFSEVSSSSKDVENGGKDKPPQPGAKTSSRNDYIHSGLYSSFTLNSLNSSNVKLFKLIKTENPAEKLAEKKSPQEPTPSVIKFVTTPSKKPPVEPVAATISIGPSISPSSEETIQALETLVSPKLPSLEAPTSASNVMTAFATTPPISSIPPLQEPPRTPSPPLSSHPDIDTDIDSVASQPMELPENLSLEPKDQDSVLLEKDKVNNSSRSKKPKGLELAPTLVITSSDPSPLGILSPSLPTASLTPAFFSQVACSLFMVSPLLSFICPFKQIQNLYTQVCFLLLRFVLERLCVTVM
# Method in brief: as §1
# ETV2 = target: T10, ETV2 (Homo sapiens, UniProt O00321 1-342); details: protein: recombinant; tags: N-terminal GST; dsDNA, one strand shown
# T10 sequence: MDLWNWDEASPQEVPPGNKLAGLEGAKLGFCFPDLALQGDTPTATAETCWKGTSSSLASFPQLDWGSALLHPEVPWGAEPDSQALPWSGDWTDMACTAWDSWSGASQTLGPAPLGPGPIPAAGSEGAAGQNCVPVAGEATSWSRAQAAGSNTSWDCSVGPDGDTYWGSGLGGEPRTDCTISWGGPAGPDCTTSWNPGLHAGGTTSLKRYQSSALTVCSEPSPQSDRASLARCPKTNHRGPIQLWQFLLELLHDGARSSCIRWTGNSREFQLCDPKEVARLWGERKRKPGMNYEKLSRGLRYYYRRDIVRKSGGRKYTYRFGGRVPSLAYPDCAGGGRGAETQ
# Method in brief: as §1
# ELF3 = target: T11, ELF3 (Homo sapiens, UniProt P78545 1-371); details: protein: recombinant; tags: N-terminal GST; dsDNA, one strand shown
# T11 sequence: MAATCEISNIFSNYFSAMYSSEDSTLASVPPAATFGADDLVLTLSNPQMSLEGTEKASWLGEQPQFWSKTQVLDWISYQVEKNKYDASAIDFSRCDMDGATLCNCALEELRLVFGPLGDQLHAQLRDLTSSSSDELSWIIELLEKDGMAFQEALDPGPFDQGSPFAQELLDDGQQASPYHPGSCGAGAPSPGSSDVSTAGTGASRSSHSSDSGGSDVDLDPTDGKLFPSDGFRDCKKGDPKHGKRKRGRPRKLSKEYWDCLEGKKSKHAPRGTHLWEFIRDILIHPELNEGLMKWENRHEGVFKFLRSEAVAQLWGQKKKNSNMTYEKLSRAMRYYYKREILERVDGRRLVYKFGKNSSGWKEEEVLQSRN
# Method in brief: as §1
# CRX = CRX (Homo sapiens, UniProt O43186 1-299); details: protein: recombinant; tags: N-terminal GST; dsDNA, one strand shown
# CRX, sequence (O43186 whole entry): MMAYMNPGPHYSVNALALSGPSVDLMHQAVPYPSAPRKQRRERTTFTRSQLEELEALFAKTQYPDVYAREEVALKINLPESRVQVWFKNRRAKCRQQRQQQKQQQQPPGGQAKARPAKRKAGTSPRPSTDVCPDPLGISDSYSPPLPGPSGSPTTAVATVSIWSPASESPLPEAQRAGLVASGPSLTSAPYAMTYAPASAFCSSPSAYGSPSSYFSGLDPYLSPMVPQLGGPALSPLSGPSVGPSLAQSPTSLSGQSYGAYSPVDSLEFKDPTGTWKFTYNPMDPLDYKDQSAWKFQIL
# Method in brief: as §1
# ETV1 = ETV1 (Homo sapiens, UniProt P50549 1-477); details: protein: recombinant; tags: N-terminal GST; dsDNA, one strand shown
# ETV1, sequence (P50549 whole entry): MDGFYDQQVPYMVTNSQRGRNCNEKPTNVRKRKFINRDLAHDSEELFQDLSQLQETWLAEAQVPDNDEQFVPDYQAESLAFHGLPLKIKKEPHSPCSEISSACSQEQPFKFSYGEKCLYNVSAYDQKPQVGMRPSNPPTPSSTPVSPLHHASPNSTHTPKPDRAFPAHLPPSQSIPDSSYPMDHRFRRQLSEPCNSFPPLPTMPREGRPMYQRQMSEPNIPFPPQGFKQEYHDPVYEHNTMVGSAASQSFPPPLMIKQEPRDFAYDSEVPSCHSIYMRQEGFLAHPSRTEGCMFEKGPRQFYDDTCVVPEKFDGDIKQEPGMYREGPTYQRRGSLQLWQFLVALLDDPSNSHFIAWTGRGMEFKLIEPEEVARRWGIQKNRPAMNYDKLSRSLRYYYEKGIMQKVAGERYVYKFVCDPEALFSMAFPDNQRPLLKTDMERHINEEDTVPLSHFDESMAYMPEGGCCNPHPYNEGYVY
# Method in brief: as §1
sequence,measurement,setting,value
ATACGA,binding signal,FLI1,"1.09 fold enrichment (6-mer frequency, TF over GST control)"
same,binding signal,ELK1,"1.12 fold enrichment (6-mer frequency, TF over GST control)"
same,binding signal,GABPA,"1.1 fold enrichment (6-mer frequency, TF over GST control)"
same,binding signal,ERG,"1.14 fold enrichment (6-mer frequency, TF over GST control)"
same,binding signal,ELF1,"1.14 fold enrichment (6-mer frequency, TF over GST control)"
same,binding signal,EHF,"1.12 fold enrichment (6-mer frequency, TF over GST control)"
same,binding signal,SPI1,"1.08 fold enrichment (6-mer frequency, TF over GST control)"
same,binding signal,SPIB,"1.09 fold enrichment (6-mer frequency, TF over GST control)"
same,binding signal,ELK3,"1.23 fold enrichment (6-mer frequency, TF over GST control)"
same,binding signal,FEV,"1.16 fold enrichment (6-mer frequency, TF over GST control)"
same,binding signal,ETV5,"1.17 fold enrichment (6-mer frequency, TF over GST control)"
same,binding signal,HSF1,"1.22 fold enrichment (6-mer frequency, TF over GST control)"
same,binding signal,SPIC,"1.01 fold enrichment (6-mer frequency, TF over GST control)"
same,binding signal,ELF4,"1.21 fold enrichment (6-mer frequency, TF over GST control)"
same,binding signal,ELK4,"1.08 fold enrichment (6-mer frequency, TF over GST control)"
same,binding signal,ETV2,"1.05 fold enrichment (6-mer frequency, TF over GST control)"
same,binding signal,ELF3,"1.08 fold enrichment (6-mer frequency, TF over GST control)"
same,binding signal,CRX,"1.17 fold enrichment (6-mer frequency, TF over GST control)"
same,binding signal,ETV1,"1.19 fold enrichment (6-mer frequency, TF over GST control)"
